# Measurements published in PubChem BioAssay AID1700 (The Scripps Research Institute Molecular Screening Center, 2009).
# Screen size: about 290,000 compounds; about 670 (0.23%) were called active. The full list was thinned out, with actives kept by preference. A number with no mark means an inactive call.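 The calls were made as follows: active = inhibition above a per-plate limit of that plate's mean compound inhibition plus 3 SD (cut at about 60% in these data); inactive = the rest.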
# Test: KLF5 expression inhibitors, primary screen, DLD-1 cells, luminescence (AID 1700);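 also: 0% = DMSO wells and 100% = LY294002 at 200 µM; higher means less KLF5 promoter-driven luciferase light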
# Settings: DLD-1 KLF5 promoter-luciferase reporter, at 5 µM, active compounds read high
row,SMILES,inhibition
1,CCCCCCCCCCCCn1ccc(=N)cc1,75.9% (active)
2,COc1cc2nc(N3CCN(C(=O)[C@@H]4CCCO4)CC3)nc(N)c2cc1OC,-16.5%
3,O=C1NC(=O)C(CCc2ccccn2)(Cc2cccc(Cl)c2Cl)C(=O)N1c1ccc(Br)cc1 (stereo not given),-5.72%
4,COc1ccc(N2C(=O)/C(=C/c3ccco3)C(=O)NC2=S)cc1,-5.05%
5,CCN(CC)c1ccc([N+](=O)[O-])c2cccnc12,-21%
